SF-1 inh: blocks the human nuclear receptor SF-1; Q13285; CHO-K1 Gal4-SF-1 LBD luciferase reporter; inhibition, % at 10 µM; actives 0.55% (n = 65,000);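 active means inhibition above the mean inhibition of all tested compounds plus 3 SD, cut at about 48% in these data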
A number is an active result; 0 = inactive. The entries come from a sample that favours hits as a whole.

SMILES | SF-1 inh
CN(CCc1ccccn1)C(=O)CN(C)S(=O)(=O)c1ccc2c(c1)c(=O)n(C)c(=O)n2C | 0
O=C(O)c1oc2ccccc2c1CN1CCN(c2ccccc2)CC1 | 0
CCN1C(=O)c2cccc3c(S(=O)(=O)NC(Cc4c[nH]c5ccccc45)C(=O)O)ccc1c23 (stereo not given) | 0
Cc1ccc(CNC(=O)c2cn(C3CCCC3)c(=O)c3c2c2ccccc2n3C)o1 | 0
Cn1c(SCC(=O)Nc2cc(=O)n(C)c(=O)n2C)nnc1-c1cccs1 | 0
CC(C)NCC(O)Cn1c2c(c3ccccc31)CCc1c-2cnn1-c1ccccc1 (stereo not given) | 52
CC1CCCCN1C(=O)C1CC(c2ccc(F)cc2)=NO1 (stereo not given) | 0
Clc1ccc(OCCN2CCN(c3ncnc4sccc34)CC2)cc1 | 89.7
COc1cccc(N2CCN(c3ncnc4c3[nH]c3ccc(F)cc34)CC2C)c1 (stereo not given) | 96
Cc1ccc(S(=O)(=O)NCC(=O)OCN2C(=O)c3ccccc3C2=O)cc1 | 0
O=C1c2ccccc2C(O)N1c1ccc(Cl)cc1 (stereo not given) | 0
COc1ccc(NC(=O)C2CCN(c3nc(C)nc4c3CCC4)CC2)cc1 | 0
CCOC(=O)CSc1nc(-c2ccc3c(c2)OCO3)ccc1C#N | 0
CCCCS(=O)(=O)/C=C\C=C/S(=O)(=O)CCCC | 95.8
Nc1nnnn1/N=C/C(Br)=C/c1ccccc1 | 96
Fc1ccc(Nc2nc(N3CCOCC3)c3ccccc3n2)cc1 | 0
Cc1occc1C(=O)Nc1ccc2c(c1)CCC2 | 0
Cc1nc(NCc2ccco2)c2oc3ccccc3c2n1 | 0
Cc1cccc2cc(C#N)c(SCC(=O)N3CC(=O)Nc4ccccc43)nc12 | 64.3
COc1ccc(C(=O)CSc2nc3nc(C)cc(C)n3n2)cc1OC | 0
COc1ccc(OCc2ccc(C(=O)O)cc2)cc1 | 0
CC(C)CCn1c(CN2CCN(c3cccc(Cl)c3)CC2)nc2c1c(=O)n(C)c(=O)n2C | 0
Clc1ccc2oc(-c3ccccn3)nc2c1 | 0
Cc1nnc(Sc2nc(Sc3nnc(C)s3)nc(N3CCN(C)CC3)n2)s1 | 96
Oc1c(CN2CCOCC2)cc(COCc2ccccc2)c2cccnc12 | 72.9
SMILES | SF-1 inh
CCOC(=O)c1sc(-c2ccc(OC)cc2)cc1N | 0
Cc1ccc(NC(=O)CS(=O)CC(=O)NCC2CCCO2)cc1 (stereo not given) | 0
O=C(NCc1ccccn1)c1ccc2ccccc2n1 | 0
CCC(C)(C(=O)NC1CCCC1)N(C(=O)c1cnccn1)c1c(C)n(C)n(-c2ccccc2)c1=O (stereo not given) | 0
Nc1nonc1-c1nc2ccccc2n1Cc1ccc(Cl)cc1 | 0
Nc1nc2ccccc2n1/N=C/c1ccc(Br)cc1 | 0
Cc1cccc(NC(=O)c2cc3ccccc3o2)c1 | 0
COC(=O)c1ccc(CSc2nnnn2-c2ccccc2)o1 | 0
CCN(CC)c1ccc(-c2nn3c(-c4ccccc4OC)nnc3s2)cc1 | 66.8
CCC1Oc2ccccc2N(CC(=O)Nc2ccccc2OC)C1=O (stereo not given) | 0
COc1cc(-c2nnc3sc(-c4cccnc4)nn23)cc(OC)c1OC | 0
CCOc1ccc(OCc2cccc(C(=O)N3CCOCC3)c2)cc1 | 61.6
FC(F)(F)c1cnc(Nc2ccc(N3CCOCC3)cc2)c(Cl)c1 | 0
CCOc1ccc(S(=O)(=O)N(CC(=O)O)c2ccc(C)cc2)cc1 | 0
O=C(COc1ccc(Cl)cc1Cl)NC1CCSC1=O (stereo not given) | 0

High-throughput results (PubChem BioAssay)
